The values that follow come from PubChem BioAssay (NCATS).

Assay [1] can be described thus: Quantitative High-Throughput drug screen in 47 multiple myeloma cell lines against the NCATS MIPE library collection: KMS26_JCRB cell viability assay (AID 1918975). Note: nearly all actives have a fitted effect of over 45% in size. The gist of the method: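 Viability readout: CellTiter-Glo luminescence following 5 min room-temperature incubation with reagent. Prior exposure: 48 h, 37C, humidified 5% CO2, 500 cells per well.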
Assay [2] in a line: Quantitative High-Throughput drug screen in 47 multiple myeloma cell lines against the NCATS MIPE library collection: MMM1_PLB cell viability assay (AID 1918976). Note: nearly all actives have a fitted effect of over 35% in size. The gist of the method: (§1)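 MIPE 4.0 approved/investigational drugs; 500 cells/well; 48 h 37 °C humidified 5% CO2; CTG luminescence readout; DMSO = 100%, media = 0% viability.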
Assay [3] in a line: Quantitative High-Throughput drug screen in 47 multiple myeloma cell lines against the NCATS MIPE library collection: MOLP8_DSMZ cell viability assay (AID 1918977). Note: nearly all actives have a fitted effect of over 45% in size. In a few lines: as §1
The nature of assay [4]: Quantitative High-Throughput drug screen in 47 multiple myeloma cell lines against the NCATS MIPE library collection: NCIH929_DSMZ cell viability assay (AID 1918978). Note: nearly all actives have a fitted effect of over 35% in size. In a few lines:
as §1

Assay [5] in a line: Quantitative High-Throughput drug screen in 47 multiple myeloma cell lines against the NCATS MIPE library collection: OCIMY1_PLB cell viability assay (AID 1918979). Note: nearly all actives have a fitted effect of over 35% in size. In a few lines: as §1
The nature of assay [6]: Quantitative High-Throughput drug screen in 47 multiple myeloma cell lines against the NCATS MIPE library collection: MM1S_ATCC cell viability assay (AID 1918980). Note: nearly all actives have a fitted effect of over 45% in size. The gist of the method: as §1
Assay [7] in a line: Quantitative High-Throughput drug screen in 47 multiple myeloma cell lines against the NCATS MIPE library collection: MM1R_ATCC cell viability assay (AID 1918981). Note: nearly all actives have a fitted effect of over 35% in size. The gist of the method:
as §1

Assay [8] in a line: Quantitative High-Throughput drug screen in 47 multiple myeloma cell lines against the NCATS MIPE library collection: KMS28PE_JCRB cell viability assay (AID 1918983). Note: nearly all actives have a fitted effect of over 35% in size. The gist of the method: as §1
The nature of assay [9]: Quantitative High-Throughput drug screen in 47 multiple myeloma cell lines against the NCATS MIPE library collection: L363_DSMZ cell viability assay (AID 1918984). Note: nearly all actives have a fitted effect of over 40% in size. In a few lines: as §1
A short description of assay [10]: Quantitative High-Throughput drug screen in 47 multiple myeloma cell lines against the NCATS MIPE library collection: LP1_DSMZ cell viability assay (AID 1918982). Note: nearly all actives have a fitted effect of over 35% in size. The gist of the method: as §1

The structures appear in SMILES notation. Records with an inconclusive call do not appear. Activity calls are given as the source filed them. Calls come from the whole dose curve; as a rule, active = well fitted curve in the direction sought with a large enough effect; inconclusive = small, poorly fitted or top-dose-only effect, or another doubt; inactive = no such curve, though single readings can be large; an effect the other way counts as inactive or inconclusive.
Potency is the fitted concentration of half-maximal effect.

With `Nc1cc(C(F)(F)F)c(-c2cc(N3CCOCC3)nc(N3CCOCC3)n2)cn1`, the Potency was 2.09 µM (active) in assay [1]; 0.526 µM (active) in assay [2]; 1.05 µM (active) in [3]; 0.209 µM (active) in assay [4]; 0.469 µM (active) in [5]; 0.235 µM (active) in assay [6]. For the same compound, the values for the Potency in assay [7], in assay [8] and in [9] were 1.18 µM (active), 0.935 µM (active) and 0.209 µM (active), respectively.
With `OCc1ccc(-c2ccc(-c3ccc(CO)s3)o2)s1`, the Potency in [1] is 11.8 µM (active); in [2], 3.72 µM (active); in assay [3] it was 20.9 µM (active); in assay [4], 2.64 µM (active); in assay [5], 23.5 µM (active); in assay [6], 6.62 µM (active). Further, the Potency was 3.72 µM (active) in assay [7] and 29.6 µM (active) in assay [8]. Also, in assay [9], the Potency result was “inactive”.
For `COc1cc2c(cc1-c1c(C)noc1C)ncc1[nH]c(=O)n([C@H](C)c3ccccn3)c12`, the Potency in assay [1] was 0.0264 µM (active); in [2], 7.43 µM (active); in assay [3], 0.296 µM (active); in assay [4] it was 3.32 µM (active); in [6], 2.64 µM (active); in assay [7] it was 3.32 µM (active). For the same compound, the values for the Potency in [10] and in assay [8] were 0.372 µM (active) and 0.662 µM (active), respectively.
Take `Nc1ncnc2c1c(-c1cnc3[nH]ccc3c1)nn2C1CCCC1`: the Potency in assay [1] is 10.5 µM (active); in assay [2] it was 0.187 µM (active); in assay [3], 0.105 µM (active); in assay [4], 0.235 µM (active); in assay [5], 1.87 µM (active); in [6], 2.96 µM (active). The Potency was 0.148 µM (active) in assay [10], 1.87 µM (active) in [8] and 0.0935 µM (active) in assay [9].
With `CN(C)CC=CC(=O)Nc1cc2c(Nc3ccc(F)c(Cl)c3)ncnc2cc1O[C@H]1CCOC1`, the Potency in assay [1] was 6.62 µM (active); in assay [2] it was 20.9 µM (active); in assay [3], 18.7 µM (active); in assay [4], 5.26 µM (active); in [5], 16.6 µM (active); in assay [6] it was 5.9 µM (active). Besides, the figures for the Potency in assay [7], in [8] and in [9] were 13.2 µM (active), 18.7 µM (active) and 1.32 µM (active), respectively.
On to `Cc1[nH]nc2ccc(-c3cncc(OC[C@@H](N)Cc4ccccc4)c3)cc12`, for which the Potency in [1] was 2.64 µM (active); in assay [2], 2.96 µM (active); in assay [3], 0.526 µM (active); in assay [4] it was 1.48 µM (active); in [6], 0.935 µM (active); in [7], 1.32 µM (active). The Potency in assay [10] was 4.18 µM (active); in assay [8], 4.18 µM (active); in assay [9] it was 0.935 µM (active).
Take `CNC(=O)c1cc(Oc2ccc(NC(=O)Nc3cc(C(C)(C)C)nn3-c3ccc4ncccc4c3)c(F)c2)ccn1`: the Potency in assay [1] is 9.35 µM (active); in assay [2], 14.8 µM (active); in assay [3], 4.18 µM (active); in assay [4], 4.69 µM (active); in assay [6] it was 11.8 µM (active); in assay [7], 7.43 µM (active). Besides, the Potency was 10.5 µM (active) in [10], 9.35 µM (active) in [8] and 18.7 µM (active) in assay [9].
`COc1cc(C(=O)N2CCC(N3CCN(C)CC3)CC2)ccc1Nc1ncc2c(n1)N(C)c1ccccc1C(=O)N2C`: the Potency was 1.66 µM (active) in [1]; 1.66 µM (active) in assay [2]; 2.09 µM (active) in [3]; 4.18 µM (active) in assay [4]; 7.43 µM (active) in assay [5]; 6.62 µM (active) in [6]. The Potency is 6.62 µM (active) in [7], 3.32 µM (active) in assay [8] and 4.69 µM (active) in assay [9].
As for `Cc1nc(N)ncc1-c1nc(N2CCOCC2)c2sc(C(C)(C)O)cc2n1`, the Potency in [1] is 0.526 µM (active); in assay [2] it was 0.148 µM (active); in assay [3], 0.118 µM (active); in [4], 0.0526 µM (active); in assay [5], 0.105 µM (active); in [6] it was 0.743 µM (active). In addition, the Potency in assay [7] is 1.32 µM (active); in assay [8] it was 0.118 µM (active); in assay [9], 0.0743 µM (active).
On to `c1nc2nc(Nc3ccc(N4CCOCC4)cc3)nc(NC3CCCCC3)c2[nH]1`, for which the Potency is 16.6 µM (active) in assay [1]; 10.5 µM (active) in [2]; 8.33 µM (active) in assay [3]; 3.72 µM (active) in assay [4]; 16.6 µM (active) in [5]; 5.9 µM (active) in assay [6]. For the same compound, the Potency in [7] is 14.8 µM (active); in assay [9], 5.26 µM (active).
As for `CC(C)c1ccc(Cn2ccc3c4c(N)nc(NC5CC5)nc4ccc32)cc1`, the Potency in assay [1] was 10.5 µM (active); in [2], 16.6 µM (active); in [3] it was 13.2 µM (active); in assay [4], 13.2 µM (active); in [5], 14.8 µM (active); in assay [6], 10.5 µM (active). For the same compound, the Potency in assay [10] was 4.69 µM (active); in assay [8], 9.35 µM (active); in assay [9] it was 0.469 µM (active).
Take `Cc1cc(Nc2cc(N3CCN(C)CC3)nc(C=Cc3ccccc3)n2)n[nH]1`: the Potency in [1] was 21.5 µM (active); in [2], 30.3 µM (active); in [3], 9.59 µM (active); in [4] it was 6.79 µM (active); in [5], 5.4 µM (active); in assay [6], 17.1 µM (active). In addition, the values for the Potency in [10] and in [8] were 34 µM (active) and 13.6 µM (active), respectively.
As for `Cc1cc(N2CCOCC2)cc2[nH]c(-c3c(NC[C@@H](O)c4cccc(Cl)c4)cc[nH]c3=O)nc12`, the Potency in assay [1] is 0.526 µM (active); in assay [2], 0.166 µM (active); in assay [3], 11.8 µM (active); in [4], 0.0526 µM (active); in [5] it was 0.296 µM (active); in assay [6], 0.187 µM (active). Besides, the figures for the Potency in assay [7], in assay [8] and in assay [9] were 0.187 µM (active), 0.332 µM (active) and 0.148 µM (active), respectively.
Consider `CC1(C)CC(=O)c2c(C(F)(F)F)nn(-c3ccc(C(N)=O)c(NC4CCC(OC(=O)CN)CC4)c3)c2C1` (stereo not drawn), for which the Potency in [1] is 0.187 µM (active); in [2], 0.418 µM (active); in assay [3] it was 0.148 µM (active); in [4], 0.148 µM (active); in assay [5], 0.469 µM (active); in assay [6], 0.209 µM (active). Also, the Potency in assay [7] is 0.209 µM (active); in assay [8], 0.235 µM (active); in assay [9] it was 0.0833 µM (active).
